Consider twelve compounds from PubChem BioAssay (NCI).

The panel holds about 83,000 compounds, 20% with a hit somewhere; the sample as a whole holds those more often.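 Note: values are percent growth. 100 is the growth of untreated cells, values between 100 and 0 indicate rising inhibition; between -100 and 0 indicates cell death.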 A number with no mark means an inactive call. Active and inactive are the calls of the source. The calls were made as follows: active = growth percent below 10; inactive = the rest.

This experiment relates to MCF7 breast. Briefly: NCI-60 one-dose screen, 48 h (100 = growth as untreated, 0 = no growth, -100 = all killed). As to conditions: 10 µM unless noted.
Consider `C=C1C(=O)O[C@H]2[C@H]1CC/C(COC(=O)NCCc1ccc(Br)cc1)=C\CC[C@@]1(C)O[C@@H]21`, for which the growth was 4.4% (active).

Turning to `COc1ccc(C(=O)/C=C/c2ccc(/C=C/c3cc(OC)c(OC)c(OC)c3)cc2)cc1`, the growth was 30.6%.

Turning to `COc1ccc(C2CC(=O)Nc3c2c(C)nn3-c2nc3ccccc3[nH]2)cc1OC` (configuration not stated), the growth was 46.4%.

As for `O=C(O)c1ccc(-n2cc(CNc3ccc(C(F)(F)F)cc3)c(-c3ccccc3)n2)cc1`, the growth was 81.8%.

Consider `C=C1C(=O)O[C@H]2[C@H]1CC/C(COC(=O)NCCc1cccc(OC)c1)=C\CC[C@@]1(C)O[C@@H]21`, for which the growth is 14.7%.

As for `Nc1ccc(S(=O)(=O)c2ccc(Cl)cc2)cc1`, the growth is 99.3%.

With `C/C(=C\c1csc(C)n1)[C@@H]1C[C@@H]2O[C@]2(C)CCC[C@H](C)[C@H](O)[C@@H](C)C(=O)C(C)(C)[C@@H](O)CC(=O)N1`, the growth is -82.1% (active).

In the case of `CCNC(=O)C1CCCN1C(=O)C(CCCN=C(N)N)NC(=O)C(CC(C)C)NC(=O)C(CC(C)C)NC(=O)C(Cc1ccc(O)cc1)NC(=O)C(CO)NC(=O)C(Cc1c[nH]c2ccccc12)NC(=O)C(Cc1cnc[nH]1)NC(=O)C1CCC(=O)N1` (configuration not stated), the growth was 86.1%.

For the compound `O=C(O)C(=Cc1c2ccccc2cc2ccccc12)C(=O)O`, the growth was 97.5%.

Regarding `CCCCCCCCCCn1cc[n+](C)c1`, the growth is 3.94% (active).

For the compound `O=C(Nc1ccc(I)cc1)c1cc([N+](=O)[O-])ccc1O`, the growth is 18.9%.

As to `C[C@]12CC[C@@H]3c4cc(O)c(O)cc4CC[C@H]3[C@@H]1CC[C@@H]2O`, the growth was 17.8%.
